What follows are molecules tested on T1, PKAC-alpha. Conditions: concentration: 1 μM, replicates: in singlicate; n = 1.
T1 construct: gene PRKACA
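Note: KINOMEscan kinase panel screen.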

| Compound | %Inh [%] |
| --- | --- |
| Clc1cc(Nc2ncnc3cc[nH]c23)ccc1OCc1ccccn1 | 23 |
| COc1cc2ncnc(Nc3ccc(OCc4ccccc4Br)c(Cl)c3)c2cc1OC.Cl [GI261590] | 0 |
| CCCc1ccc(S(=O)(=O)NC2CCN(c3ccnc(Nc4ccc(OC)cc4)n3)C2)cc1 (centres unmarked) [GSK1379737] | 0 |
| C[C@H]1CC[C@@H](C(=O)Nc2ccccc2)CN1c1cc(-c2ccc3c(N)n[nH]c3c2)nc(N)n1 [GSK2283293] | 0 |
| Fc1ccc(Nc2nccc(-c3c(-c4ccc(Cl)cc4)nn4ncccc34)n2)cc1F [GW829058] | 15 |
| COc1ccc(-c2oc3ncnc(N)c3c2-c2ccc(OC)cc2)cc1 [SB-589132] | 0 |
| Nc1nc(-c2ccc3c(N)n[nH]c3c2)cc(N2CCC[C@@H](C(=O)Nc3ccccc3)C2)n1.O=C(O)C(F)(F)F.O=C(O)C(F)(F)F [GSK2288359] | 14 |
| CS(=O)(=O)CCNCc1ccc(-c2ccc3ncnc(Nc4ccc(OCc5ccccc5)c(Cl)c4)c3c2)o1.Cl [GW574783] | 4 |
| CNc1nccc(-c2c(-c3ccc(F)cc3)ncn2C2CCN(C)CC2)n1 [SB-222903] | 1 |
| Cl.O=S(=O)(c1cccc(F)c1)c1ccc(Nc2ncnc3cc(Br)sc23)cc1Cl [GSK306886] | 0 |
| Cl.c1ccc(Cn2ccc3cc(Nc4ncnc5ccccc45)ccc32)cc1 [GW275568] | 18 |
| FC(F)(F)c1ccc(-c2cc(-c3c[nH]nc3-c3ccccn3)ccn2)cc1 [GW599550] | 10 |
| CC(C)(C)c1ccc(-n2cnc3c(N)ncnc32)cc1 [SKF-97263] | 4 |
| Nc1nccc2scc(-c3ccc4c(c3)CCN4C(=O)Cc3cc(F)ccc3F)c12 [GSK2587663] | 0 |
| NC(=O)c1sc(-n2cnc3ccccc32)cc1OCc1ccccc1F [GSK1024306] | 21 |
| O=C(NCCCN1CCCC1=O)c1cnc(NCc2cc(Cl)ccc2Cl)nc1NC1CCNCC1 | 0 |
| CN1CCC(n2cnc(-c3ccc(F)cc3)c2-c2ccnc(NC3CCNCC3)n2)CC1 [SB-229482] | 0 |
| O=C(Nc1n[nH]c2nc(-c3ccco3)c(Br)cc12)c1ccc(CN2CCCC2)cc1.O=C(O)[C@H](O)[C@@H](O)C(=O)O [SB-742352] | 0 |

| Compound | %Inh [%] |
| --- | --- |
| FC(F)(F)c1ccc(-c2nn3ncccc3c2-c2ccnc(Nc3cccc(C(F)(F)F)c3)n2)cc1 [GW828205] | 0 |
| COc1ccc(NC(=O)Nc2ccc(C)c(-c3ccc(C(=O)Nc4ccncc4)cc3)c2)cc1 [GSK1398475] | 8 |
| Cl.Fc1ccccc1COc1ccc(Nc2ncnc3ccc(-c4nnc(C(F)(F)F)o4)cc23)cc1Cl [GW424170] | 0 |
| CCC(CC)(CC)n1cnc2c(N)ncnc21 [SKF-97620] | 11 |
| Cn1ccc2ncnc(Oc3ccc(NC(=O)Nc4cccnc4)c(Cl)c3)c21 | 7 |
| Cl.c1ccc(Cn2ncc3cc(Nc4ncnc5ccccc45)ccc32)cc1 [GW273749] | 0 |
| Cc1ccc(O)cc1Nc1cc(C(F)(F)F)nc2ccc(-c3ccncc3)cc12 [GW630823] | 10 |
| Cn1ccc2ncnc(Nc3ccc(Oc4cccc(Cl)c4)c(Cl)c3)c21 | 4 |
| Clc1ccc(-c2cc(-c3c[nH]nc3-c3ccccn3)ccn2)cc1 [GW681251] | 0 |
| COC(=O)c1cccc(NC(=O)NCCNc2ccnc(Nc3ccc(F)cc3)n2)c1 [GSK1379883] | 3 |
| C[C@@H]1CCN(C(=O)CO)C[C@@H]1N(C)c1ncnc2[nH]ccc12 | 0 |
| COc1ccc(NC(=O)c2ccc(-c3cc(-c4nnc(C)o4)ccc3C)cc2)cc1 [GW595885] | 0 |
| CC(C)N1CCC(n2cnc(-c3ccc(F)cc3)c2-c2ccnc(N)n2)CC1 [SB-223132] | 0 |
| Oc1ccc2ncnc(Nc3ccc(OCc4ccccc4)cc3)c2c1 [GI262866] | 0 |
| CC(=O)Nc1n[nH]c2ncc(-c3ccccc3)cc12 [SB-548492] | 0 |
| CCc1nc(-c2cccc(C)c2)c(-c2ccnc(NC(=O)c3ccccc3)c2)s1 | 0 |
| OCCOCCn1ccc2ncnc(Nc3ccc(Oc4cccc(Cl)c4)c(Cl)c3)c21 | 0 |

From PMC5540273 (PLoS ONE, 2017)
